The campaign covered roughly 4,800 compounds. About 410 (8.5%) showed an effect of 50% or more. What follows is part of a selection rich in strong results, with near analogues and random picks from the rest.
What follows are compounds tested on Plasmodium falciparum (assay: Confirmatory screen in NF54 pLDH assay, in single point, at 2uM, 72h). Conditions: timepoint 72 hour.
Assay type: functional, Erythrocyte
For CCn1c(=O)c(N2CCC(C(=O)N3CCN(c4ccccc4F)CC3)CC2)nc2cccnc21, the “% Inhibition” value was -9%. With O=C(CCS(=O)(=O)c1ccc2ccccc2c1)Nc1ncn(Cc2c(F)cccc2Cl)n1 the “% Inhibition” value was 4%. c1ccc(N2CCN(CCN[C@H]3CCc4cc5c(cc43)CCC5)CC2)cc1 was tested, and the “% Inhibition” value was 9%. In the case of Cc1sc2nc(-c3ccccn3)nc(NCC(=O)N3CCC(O)CC3)c2c1-c1ccccc1, the “% Inhibition” value is reported as 23%. CCOC(=O)NC(c1ccccc1F)C1CCCCC1=O (stereo not given) was tested, and the “% Inhibition” value was 1%. CCCCCC1CCC(c2ccc(-c3ccc(CC)cn3)cc2F)CC1 (stereo not given) was tested, and the “% Inhibition” value was 7%. With Cc1cc(C)nc(N[C@H](c2ccc(F)cc2)c2cc(C)sc2NC(=O)c2ccccc2)n1 the “% Inhibition” value was 6%. With CCCc1noc([C@H]2CC(=O)N(c3ccccc3C)C2)n1 the “% Inhibition” value was 8%. For CCOc1ccc(Nc2c3ccccc3nc3ccccc23)cc1, the “% Inhibition” value was 96%. In the case of COCc1cc(F)ccc1NC(=O)NC1CCN(c2cc(C)nc(C)n2)CC1, the “% Inhibition” value is reported as 5%. With Cc1cc(Br)ccc1CN(C)S(C)(=O)=O the “% Inhibition” value was -4%. Cc1ccc2nc(O)c3nnc(C)n3c2c1 was tested, and the “% Inhibition” value was 15%. For Cc1cccc2ncnc(N(C)[C@@H](C)Cc3ccc(O)cc3)c12, the “% Inhibition” value was 84%. For Cc1nc([C@@H](NC(=O)c2cc(Cl)cn2C)c2cnn(C)c2)no1, the “% Inhibition” value was -10%. Cc1cccc(CNc2cc([C@H]3C[C@@H](N)C3)nc(N3CCCC3)n2)c1 was tested, and the “% Inhibition” value was 14%. Cc1cnn(CC(=O)N2CCC[C@@H]2CCc2ncc(C)n2CC2CC2)c1 was tested, and the “% Inhibition” value was -20%. For COc1ccc(C(=O)C[n+]2nc(CNc3ccc(Br)cc3)n3c2CCCCC3)cc1, the “% Inhibition” value was 82%. Cc1noc(C)c1CN1CCNC(=O)CC1 was tested, and the “% Inhibition” value was -14%. For Cc1nc(CN2C(=O)C(=O)c3cc(Br)ccc32)cs1, the “% Inhibition” value was 9%. Cc1ccc(C2c3ccsc3CCN2CCC(=O)N2CCN(C(=O)Cc3cccs3)C(C)C2)cc1 (stereo not given) was tested, and the “% Inhibition” value was 26%. With FC(F)(F)C1CN(c2nc(-c3ccccn3)nc3c2CCC3)C1 the “% Inhibition” value was 54%. With CC(C)(C)OC(=O)NS(=O)(=O)NCc1ccccc1 the “% Inhibition” value was 4%. NC(=O)C1CCN(CCC(=O)N2CCc3cc4ccc3[C@@H]2c2cccc(c2)OCCCNC(=O)c2cc(ccc2O)O4)CC1 was tested, and the “% Inhibition” value was 93%. CCn1cc(C(=O)Nc2ccc(C(=O)N3CCCCC3)cc2)cn1 was tested, and the “% Inhibition” value was 5%. N[C@H]1C[C@H](c2cc(NCCCc3cccnc3)nc(C3CC3)n2)C1 was tested, and the “% Inhibition” value was 77%. In the case of O=C(Nc1ccc(N2CCOCC2)c(F)c1)OCc1ccccc1, the “% Inhibition” value is reported as 2%. In the case of O=C(C[C@H]1CCN(C(=O)Nc2ccc3c(c2)OCCO3)C1)NCc1ccncc1, the “% Inhibition” value is reported as 7%. CC(=O)NCCNC(=O)Nc1ccccc1N(C)C1CCCC1 was tested, and the “% Inhibition” value was -5%. With NC(=O)c1ccc(C(F)(F)F)n(CC(=O)N(Cc2ccc(F)cc2)C2CCCCC2)c1=O the “% Inhibition” value was -6%. With O=C(NCC1CC12CCc1ccccc12)NC1CC2CCC1O2 (stereo not given) the “% Inhibition” value was 1%. In the case of Cc1nn(CCOc2ccccc2)c(=O)n1-c1ccc(C(C)C)cc1, the “% Inhibition” value is reported as 14%. O=C(Nc1cnc2ccccc2c1)c1ccccc1C(=O)c1ccc(F)cc1 was tested, and the “% Inhibition” value was 94%. With Cc1ccc(NC(=O)C2C3NC(=O)N(c4ccccc4)C2(C)Oc2ccc(C)cc23)c(C)c1 (stereo not given) the “% Inhibition” value was -9%. O=S1(=O)c2ccccc2N=NN1Cc1ccc(Cl)cc1 was tested, and the “% Inhibition” value was -19%. With Cc1ccc(S(=O)(=O)c2c(C)cc(-c3ccccc3)nc2N2CCOCC2)cc1 the “% Inhibition” value was 12%. For O=c1[nH]nc(-c2ccc3c(c2)CCC3)c2ccccc12, the “% Inhibition” value was -1%. CO/C(=N/C(=O)c1cccc(OC)c1)N[C@H]1CCCc2ccccc21 was tested, and the “% Inhibition” value was -9%. CC(=O)N(Cc1ccccc1)c1ccc2c(c1)nc(Cn1nc(C)cc1C)n2C was tested, and the “% Inhibition” value was 5%. For Cc1noc(C)c1CC(=O)Nc1cccc(-c2nnco2)c1, the “% Inhibition” value was 9%. For Cc1ccc(-c2csc(NC(=O)c3cccc(C(=O)Nc4nc(-c5ccc(C)cc5C)cs4)n3)n2)c(C)c1, the “% Inhibition” value was -7%. For Cn1cc2c(n1)CCC[C@@H]2NC(=O)c1cccc(C(=O)NC2CC2)c1, the “% Inhibition” value was 0%. In the case of CCn1nc(C)c(CN(C)S(=O)(=O)c2ccc(N3CCCC3=O)cc2)c1C, the “% Inhibition” value is reported as -1%. N#Cc1ccc2c(c1)N(Cc1ccccc1F)C(=O)[C@@H]1CCCN21 was tested, and the “% Inhibition” value was 7%. CCc1ccc(NC(=O)[C@@H]2CCn3c(C(=O)c4ccccc4)ccc32)cc1 was tested, and the “% Inhibition” value was 6%. For CC(C)C(=O)N1CC[C@H](CC(=O)NCc2ccncc2)C1, the “% Inhibition” value was 5%. In the case of Cc1ccc(Cn2c(=O)c(C(=O)NCc3ccc4c(c3)OCO4)nn(-c3ccc(C(C)C)cc3)c2=O)cc1, the “% Inhibition” value is reported as 52%. O=C(Nc1ccncc1)c1nc(N2CCCC2)ncc1Br was tested, and the “% Inhibition” value was -9%. For Brc1ccc2c(c1)C1CCCCC1N2 (stereo not given), the “% Inhibition” value was 9%. With O=c1[nH]c2ccccc2c(NCc2ccccc2)c1N1CCN(c2ccccc2)CC1 the “% Inhibition” value was 1%. c1ccc(Oc2ccc(CNCc3nnc4n3CCCCC4)o2)cc1 was tested, and the “% Inhibition” value was 9%. In the case of CCCc1nnc(N(Cn2nnc3ccccc32)C(=O)CN2CCOCC2)s1, the “% Inhibition” value is reported as 2%. CCC1(CC)CCC(NC(=O)[C@@H]2CCCCC(=O)N2)CC1 was tested, and the “% Inhibition” value was -14%. With O=c1[nH]c2ccccc2nc1-c1cc(Br)ccc1NS(=O)(=O)c1cccc2nsnc12 the “% Inhibition” value was 3%. For CCc1c(NC(=O)[C@@H](C)C2CC2)nnn1CCc1ccc(OC)cc1, the “% Inhibition” value was 12%. For Clc1ccc(-c2noc(C3CNC3)n2)cc1, the “% Inhibition” value was 15%. COc1ccc(C)cc1NC(=O)N1CC(c2nc(C(C)C)nn2C)C1 was tested, and the “% Inhibition” value was 1%. In the case of Cc1noc(C)c1CN1CCCN(C(=O)c2n[nH]c3ccccc23)CC1, the “% Inhibition” value is reported as 7%. For N#Cc1c(CN2CCOCC2)cc(=O)n2c1[nH]c1ccccc12, the “% Inhibition” value was 0%. O=C(Cc1c(Cl)cccc1Cl)N1CC[C@]2(CCOC2)C1 was tested, and the “% Inhibition” value was -19%. CCCn1nc(-n2cnnc2)c(NS(=O)(=O)c2ccc(Br)cc2)c1C was tested, and the “% Inhibition” value was 11%. With Cc1cc(C)c(S(=O)(=O)Cc2ccccc2)c(O)n1 the “% Inhibition” value was 12%. Cc1ccccc1CN(Cc1ccccn1)Cc1ccnn1C was tested, and the “% Inhibition” value was -5%. In the case of Oc1ccc(-c2nnc(-c3ccc(O)cc3)nn2)cc1, the “% Inhibition” value is reported as 22%. With O=C1C2C(Cc3ccccc3)NC3(C(=O)Nc4ccccc43)C2C(=O)N1c1cccc(C(F)(F)F)c1 (stereo not given) the “% Inhibition” value was 6%. For Cc1c(CN(C)C(=O)Cn2ncc(Br)c2C)cnn1C, the “% Inhibition” value was 4%. CN(C)c1ccc(CNC2CCCCCC2)cc1 was tested, and the “% Inhibition” value was -13%. For Cc1ccc(N(C)CC(=O)N2CCC2)c(Br)c1, the “% Inhibition” value was -7%. In the case of CN1CCC(=O)Nc2cc(C(=O)NCCS(=O)(=O)NCC3CCC3)ccc21, the “% Inhibition” value is reported as 6%. In the case of COc1ccc(N2CCN(C(=O)c3ccc(F)cc3)[C@@H](C)C2=O)cc1, the “% Inhibition” value is reported as 11%. Cc1ccc(-c2nn(Cn3nc(C)c(Cl)c3C)c(-c3ccc(C)cc3)c2Br)cc1 was tested, and the “% Inhibition” value was -12%. O=C1c2ccccc2C(=O)N1CCc1csc(Cn2cncn2)n1 was tested, and the “% Inhibition” value was 10%. For Cc1cccnc1C(F)(F)C(=O)Nc1cc(C)c(O)c(C)c1, the “% Inhibition” value was 11%. For Cc1cccc(OC(=O)O[C@H]2c3nccnc3C(=O)N2c2ccc(Cl)cn2)c1, the “% Inhibition” value was 16%. CN1CCN([C@H]2CCN(c3ccnc4ccc(Cl)cc34)C[C@H]2CCCO)CC1 was tested, and the “% Inhibition” value was 60%. C#CCN(CCCc1ccccc1C)[C@H]1CCS(=O)(=O)C1 was tested, and the “% Inhibition” value was -23%. With CC(=O)NC1CN(C(=O)Nc2ccc(C(C)C)c(F)c2)C1 the “% Inhibition” value was -11%. CCc1ccc(C2=C[C@@H](c3cccc(OC)c3)n3ncc(C(=O)Nc4ccc(C)cc4)c3N2)cc1 was tested, and the “% Inhibition” value was 70%. For O=C(NCC1(Cc2ccccc2)CCC1)N(CCO)C1CC1, the “% Inhibition” value was -1%. With CC(C)c1cc(=O)[nH]c(-n2nc(C3CC3)cc2NC(=O)c2ccc(F)cc2)n1 the “% Inhibition” value was 89%. CCCCn1c(N)c(N(Cc2ccccc2OC)C(=O)c2ccoc2C)c(=O)[nH]c1=O was tested, and the “% Inhibition” value was -22%. For Cc1nscc1C(=O)Nc1cccc(OCCN2CCCC2)c1, the “% Inhibition” value was -15%. In the case of O=C(NCC1CCCCC1O)c1cnn2ccncc12 (stereo not given), the “% Inhibition” value is reported as -5%. Cc1noc(OCCc2ccccc2)n1 was tested, and the “% Inhibition” value was 11%. For Clc1ccc(Cl)c(-c2ccc(CNn3cnnc3)o2)c1, the “% Inhibition” value was 11%. In the case of CCn1ccnc1C(=O)Nc1ccc(OC)nc1, the “% Inhibition” value is reported as 7%. In the case of CCn1ccc([C@H](C)NC(=O)c2cc(-c3ccc(OC)cc3)nc3c2c(C)nn3C)n1, the “% Inhibition” value is reported as 12%. With O=c1[nH]c2cc3c(cc2c(=O)n1Cc1nc(-c2ccc(Cl)cc2)no1)OCO3 the “% Inhibition” value was 9%. For CCCC1CCC(c2ccc(-c3noc(-c4ccc(O)c(F)c4)n3)cc2)CC1 (stereo not given), the “% Inhibition” value was 4%. COc1ccc(F)c(NC(=O)N(CCO)C(C)C)c1 was tested, and the “% Inhibition” value was 10%. Nc1nc(C2CC(N)C2)cc(N2CCC(Oc3ccccc3Cl)CC2)n1 (stereo not given) was tested, and the “% Inhibition” value was 65%. With CCCNC(=O)C[C@H](C)CC(=O)NCCc1ccc(OC)c(OC)c1 the “% Inhibition” value was 14%. O=C(CNc1cc(F)c(F)cc1F)NC(=O)NCC(F)(F)F was tested, and the “% Inhibition” value was -5%. In the case of Cc1cccc(Nc2nc(-c3cnc(N4CCN(C)CC4)nc3C)cc(=O)[nH]2)c1, the “% Inhibition” value is reported as 4%. In the case of COc1ccc(NC(=O)C2=Cc3cc(Cl)cc(OC)c3OC=C2)cc1, the “% Inhibition” value is reported as -1%. For COc1ccc(-c2[nH]ncc2C(=O)NCC2CCCCC2)cc1OC, the “% Inhibition” value was 6%. Cc1nnc2ccc(S(=O)(=O)N(Cc3ccc(F)cc3)c3cccc(Cl)c3)cn12 was tested, and the “% Inhibition” value was 14%. In the case of CC(C)c1cccc(Nc2nc3ccncc3n(C(C)C)c2=O)c1, the “% Inhibition” value is reported as 94%. In the case of COc1ccc(C2=NC3(CCN(Cc4ccccc4)CC3)N[C@H](c3cc(Cl)ccc3O)C2)cc1, the “% Inhibition” value is reported as 9%. O=C(Nc1ccc(OC(F)F)cc1)c1cc(C2CC2)nc2c1c(C1CC1)nn2-c1ccccc1 was tested, and the “% Inhibition” value was -5%. CCOC(=O)c1cnn(C)c1S(=O)(=O)N1CCCCC1 was tested, and the “% Inhibition” value was 2%. In the case of CCc1nnc2ccc(S(=O)(=O)N(CC#N)c3ccccc3)cn12, the “% Inhibition” value is reported as -16%. In the case of CN(CC(=O)Nc1ccccc1C(F)(F)F)C1CNC1, the “% Inhibition” value is reported as 8%. In the case of N#Cc1cc(O)c(-c2c(O)n[nH]c2-c2ccccc2)cc1C#N, the “% Inhibition” value is reported as 10%. With CN(Cc1cnn(-c2ccccc2)n1)c1ncnc2[nH]ncc12 the “% Inhibition” value was 10%. CCCOc1cccc2c(NC3CCN(CCOC)CC3)ccnc12 was tested, and the “% Inhibition” value was 48%.

Source: ChEMBL document CHEMBL4888484, “Replenishing the malaria drug discovery pipeline: Screening and hit evaluation of the MMV Hit Generation Library 1 (HGL1) against asexual blood stage Plasmodium falciparum ,using a nano luciferase reporter read-out” (2022)
